Consider 36 compounds from PubChem BioAssay (NCATS).

Inconclusive results are not listed. Values without a mark were called inactive. Calls come from the whole dose curve; as a rule, active = well fitted inhibition curve with a large enough effect; inconclusive = small, poorly fitted or top-dose-only effect, or effect the other way; inactive = flat fitted curve, though single readings scatter.
% is set by controls: 0 for no effect and ±100 for the full control effect.

The target of the assay is ATP-dependent 6-phosphofructokinase (Trypanosoma brucei brucei) (UniProt O15648). Briefly: qHTS Assay to Find Inhibitors of T. brucei phosphofructokinase: hit validation (AID 492961).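 Note: luminescence reports ADP formed as PFK phosphorylates fructose-6-phosphate with ATP.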 The following applies: T. brucei PFK, ADP-Glo luminescence; series mostly up to 51.4 µM; activity change, negative = inhibition: at the top concentration. The method in brief: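 Percent activity derived from corrected luminescence, normalized between 0x and 1x enzyme controls, then fitted to concentration-response curves. Conditions: 1.25 nM PFK, 0.1 mM ATP, 0.5 mM F6P, 45 min RT.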
Sequence of ATP-dependent 6-phosphofructokinase (Trypanosoma brucei brucei) (O15648 whole entry, looked up): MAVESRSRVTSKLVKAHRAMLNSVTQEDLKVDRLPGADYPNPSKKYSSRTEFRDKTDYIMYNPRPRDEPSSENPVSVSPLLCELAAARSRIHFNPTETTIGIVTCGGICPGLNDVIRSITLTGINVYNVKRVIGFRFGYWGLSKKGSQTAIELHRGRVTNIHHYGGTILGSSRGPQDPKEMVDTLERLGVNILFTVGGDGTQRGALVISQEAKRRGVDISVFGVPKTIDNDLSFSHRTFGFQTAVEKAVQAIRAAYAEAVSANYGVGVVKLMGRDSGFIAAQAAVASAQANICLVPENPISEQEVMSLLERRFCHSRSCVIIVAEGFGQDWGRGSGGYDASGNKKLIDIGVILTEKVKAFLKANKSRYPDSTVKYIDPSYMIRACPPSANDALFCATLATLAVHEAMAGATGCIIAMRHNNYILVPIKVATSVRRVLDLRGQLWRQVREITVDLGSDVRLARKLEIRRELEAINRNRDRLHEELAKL
In general terms: In qHTS, concentration-response curves come from the screen itself.
As to `O=C1CCC(=O)N1CO`, the “activity change, negative = inhibition” value was 1.05%. For the compound `[O]=[Bi][O][Bi]=[O]`, the “activity change, negative = inhibition” value is 8.75%. Regarding `c1ccc2c(c1)Sc1ccccc1N2CCN1CCCC1`, the “activity change, negative = inhibition” value was 0%. To `O=C(O)COc1ccccc1/C=N/NC(=O)c1ccncc1` belongs -9.63%; to `C=C(C)C1CC=C(C)CC1` (stereo unspecified), 1.64%; to `CO/N=C(\C(=O)N[C@@H]1C(=O)N2C(C(=O)[O-])=C(C[n+]3cccc4c3CCC4)CS[C@H]12)c1csc(N)n1`, -13.2%. Take `CN(C)CCCSc1ccccc1NC(=O)/C=C/c1ccccc1`: the “activity change, negative = inhibition” value is -2.13%.

Regarding `FCOC(C(F)(F)F)C(F)(F)F`, the “activity change, negative = inhibition” value was -5.94%.

On to `CNC(=O)c1c(I)c(C(=O)NCC(=O)Nc2c(I)c(C(=O)O)c(I)c(C(=O)NCCO)c2I)c(I)c(N(C)C(C)=O)c1I`, for which the “activity change, negative = inhibition” value is 4.1%.

For the compound `OCC(O)CO`, the “activity change, negative = inhibition” value is -3.81%. To `O=C1NCCN1c1ncc([N+](=O)[O-])s1` belongs 3.39% [at 24.3 µM]; to `COc1cc2c(cc1OC)[C@@H](Cc1cc(OC)c(OC)c(OC)c1)[N+](C)(CCCOC(=O)CC/C=C/CCC(=O)OCCC[N+]1(C)CCc3cc(OC)c(OC)cc3[C@H]1Cc1cc(OC)c(OC)c(OC)c1)CC2` (stereo partly specified), -0.57%; to `O=C(O[C@H]1CN2CCC1CC2)N1CCc2ccccc2[C@@H]1c1ccccc1`, 1.35%. Consider `CCC(C(=O)NC(N)=O)c1ccccc1` (stereo unspecified), for which the “activity change, negative = inhibition” value was 4.38%. Regarding `CC1CCCCN1CCCOC(=O)c1ccccc1` (stereo unspecified), the “activity change, negative = inhibition” value is -7.94%. `O=C(/C=C/c1cccc(F)c1)NC1CC1`: the “activity change, negative = inhibition” value was 6.59%. On to `CS(=O)(=O)OCC(O)C(O)COS(C)(=O)=O` (stereo unspecified), for which the “activity change, negative = inhibition” value is 8.1%.

For the compound `CCN(CC)CCOc1ccccc1OC`, the “activity change, negative = inhibition” value was -4.07%. With `NCCO/C=C/[C@H](N)C(=O)O` the figure was 0.806%; with `COc1ccc(/C=C/C(=O)O)cc1`, 12.3%. `CC[C@H]1OC(=O)[C@H](C)[C@@H](O[C@H]2C[C@@](C)(OC)[C@@H](O)[C@H](C)O2)C(C)[C@@H](O[C@@H]2O[C@H](C)C[C@H](N(C)C)[C@@H]2O)[C@](C)(OC)C[C@@H](C)C(=O)[C@H](C)[C@@H](O)[C@]1(C)O` (stereo partly specified): the “activity change, negative = inhibition” value was 2.21%. Turning to `O=C1c2ccccc2C(=O)C1c1ccc(F)cc1`, the “activity change, negative = inhibition” value is -0.422%. As to `CNC(=O)[C@H](Cc1c[nH]c2ccccc12)NC(=O)[C@@H](CC(=O)NO)CC(C)C`, the “activity change, negative = inhibition” value is -6.96%.

Turning to `C=CCCCCCCCCC(=O)OC`, the “activity change, negative = inhibition” value was -9.52%. To `CCOC(=O)Cc1ccc(-c2ccccc2)cc1` belongs 2%; to `O=C(OC1C[C@@H]2CC3C[C@H](C1)N2CC3=O)c1c[nH]c2ccccc12` (stereo partly specified), 2.9%; to `COC1=C(OC)C(=O)C(C/C=C(\C)CC/C=C(\C)CC/C=C(\C)CC/C=C(\C)CC/C=C(\C)CC/C=C(\C)CC/C=C(\C)CC/C=C(\C)CC/C=C(\C)CCC=C(C)C)=C(C)C1=O`, -0.31%.

As to `C[C@]12CC[C@@H]3c4ccc(OC(=O)c5ccccc5)cc4CC[C@H]3[C@@H]1CC[C@@H]2O`, the “activity change, negative = inhibition” value was -3.9%. Turning to `FC(F)OC(Cl)C(F)(F)F` (stereo unspecified), the “activity change, negative = inhibition” value is 0%.

As for `CCCCCCCCCCCCCCCCCCCCCC(=O)Nc1ccn([C@@H]2O[C@H](CO)[C@@H](O)[C@@H]2O)c(=O)n1`, the “activity change, negative = inhibition” value is 0%.

`N#Cc1ccc2c(c1)N(CCCN1CCC(O)CC1)c1ccccc1S2`: the “activity change, negative = inhibition” value is -0.594%. Regarding `CCCCCc1ccc(C)cc1O`, the “activity change, negative = inhibition” value was 3.46%.

Turning to `O=C1c2ccccc2C(=O)C1c1ccc(Cl)cc1`, the “activity change, negative = inhibition” value was 17%. Regarding `O=C(c1cc2ccccc2o1)N1CCN(Cc2ccccc2)CC1`, the “activity change, negative = inhibition” value is -2.79%. As to `CCCCC[C@H](O)/C=C/[C@H]1[C@H](O)CC(=O)[C@@H]1C/C=C\CCCC(=O)O`, the “activity change, negative = inhibition” value is 1.27%.

On to `CCN(CC)CCC(=O)N1c2ccccc2Sc2ccc(Cl)cc21`, for which the “activity change, negative = inhibition” value is 6.85%.
